This passage reports outcome and AC50 results from PubChem BioAssay (EPA / NIEHS).

Some compounds were tested as several samples or in several runs, with calls that do not always agree. Activity calls are given as the source filed them. How the source made its calls: active means hit-call score of the fitted dose curve at least 0.9, where 1 is the maximum; inactive means score below 0.9.

The experiment can be described thus: IUF_NPC1_viability_72hr: Viability Assessment at 72 hours in the Leibniz Research Institute for Environmental Medicine (IUF) Neural Progenitor Cell Proliferation Assay (NPC1) (AID 2284209). The procedure:
IUF_NPC1 is a cell-based, multiplexed assay that uses hNPC, a human primary neural progenitor cells, with measurements taken at 72 hours after chemical dosing in a 96-well plate. Human neural progenitor cells (hNPC) are generated from human fetal brain cortex at gestational week (GW) 16-19. Grown in suspension culture and under proliferative conditions (proliferation media and growth factors), these cells represent neural progenitor cell proliferation. In the NPC1 assay, hNPC's are exposed to the test compound for 72h. Cell proliferation is assessed as an increase in sphere area using automated phase contrast imaging and as incorporation of Bromodeoxyuridine (BrdU) during DNA synthesis using a luminescence-based cell proliferation ELISA. In parallel, the cell viability is assessed using an alamar blue viability assay and the cytotoxicity using a lactate dehydrogenase dependent membrane integrity assay.IUF_NPC1_viability_72hr is one of 4 assay components measured from the IUF_NPC1 assay. It is designed to measure cell viability assessed as mitochondria-dependent reduction of resazurin to resorufin using the alamar blue cell viability assay. Viability is measured as a fluorescence signal (relative fluorescence unit) in a multiplate reader. Data from the IUF_NPC1_viability component was analyzed at the endpoint IUF_NPC1_viability in the positive analysis fitting direction relative to DMSO as the negative control and baseline of activity. Using a type of viability reporter, gain or loss-of-signal activity can be used to understand viability effects.
After the cell expansion period, the cells are cultured for up to four weeks in which they are passaged every week. Between one to three days after passaging, depending on the size chosen for passaging, spheres at a size of 0.3 mm are used in the assay. For the assessment of neural progenitor cell proliferation, the spheres are plated in poly-Hema coated 96-well U-bottom plates filled with proliferation medium containing growth factors (EGF and FGF). One 0.25 - 0.35 mm big sphere is plated in the middle of each well. Within 3 days NPCs proliferate and grow in size. Cultivation during the test method is performed at 37C and 5% CO2 at a pH of 7.2-7.6. As a positive control, spheres are cultivated in the absence of growth factors (EGF and FGF), which dramatically reduces proliferation. Exposure starts on the plating day (day 0) and is continued over three days, without chemical renewal, until the experiment is terminated. The assay is terminated by the assessment of cell viability, cytotoxicity, and proliferation by BrdU. All endpoints are generated from the same experimental run and from each well/sphere in the 96-well plate.
For the compound `[O-][Cl+3]([O-])([O-])O`, the outcome was inactive.
Same read-out and setting: the same measure for `CC1(C)[C@H](C(=O)O[C@H](C#N)c2cccc(Oc3ccccc3)c2)[C@@H]1C=C(Br)Br`: “inactive”; for `CC(=O)[O-].[Tl+]`: “inactive”; for `COP(=O)(OC)SCN1C(=O)c2ccccc2C1=O`: “inactive”.
Turning to `CCOP(=O)(Oc1cnc(C(C)(C)C)nc1)OC(C)C` (configuration not stated), the compound was called inactive.
Broadly, the AC50 is the concentration giving half of the maximal activity seen. In the case of `[CH3][Hg][Cl]`, the call was inactive and the AC50 was 820 nM (active).
For the compound `Cn1nc(C(F)(F)F)c(CS(=O)(=O)C2=NOC(C)(C)C2)c1OC(F)F`, the compound was called inactive.
The same measure, in the same setting: under `CCOP(=S)(OCC)SCS(=O)C(C)(C)C` (configuration not stated) stands “inactive”; under `C/C(=C/C=C/[C@@H](C)C(=O)O)[C@H]1CN[C@H](C(=O)O)[C@H]1CC(=O)O`, “inactive”; under `CC(=O)[O-].CC(=O)[O-].O.O.O.[Pb+2]`, “inactive”.
Still for that read-out and setting: under `Brc1ccc(Oc2cc(Br)c(Br)cc2Br)c(Br)c1` stands “inactive”.
As to `O=C1N[C@@H]2C(=C[C@H](O)[C@@H](O)[C@H]2O)c2cc3c(c(O)c21)OCO3`, the half-maximal activity concentration (AC50) is 38.3 nM (active).
With `CC1(C)[C@@H](C=C(Cl)Cl)[C@@H]1C(=O)O[C@@H](C#N)c1ccc(F)c(Oc2ccccc2)c1`, the result was inactive.
Regarding `Brc1ccc(Oc2ccc(Br)cc2Br)c(Br)c1`, the compound was classed as inactive.
On the same count and under the same terms, the same measure for `CC1(C)C(C=C(Cl)Cl)C1C(=O)O[C@H](C#N)c1cccc(Oc2ccccc2)c1` (some centres not stated): “inactive”; for `[Cd+2].[Cl-].[Cl-]`: “inactive”.
Still for that read-out and setting: under `C[n+]1ccc(-c2ccccc2)cc1` stands “inactive”; under `CP(=O)(O)CCC(N)C(=O)O` (configuration not stated), “inactive”; under `CC1(C)[C@H](C=C(Cl)Cl)[C@H]1C(=O)OCc1c(F)c(F)cc(F)c1F`, “inactive”.
In the case of `CC(C)CCCCCCCOP(=O)(Oc1ccccc1)Oc1ccccc1`, the outcome was inactive.
Same read-out and setting: under `CCOP(=O)(OCC)OC(Cl)C(Cl)(Cl)Cl` (configuration not stated) stands “inactive”; under `Cc1ccc(OP(=O)(Oc2ccc(C)cc2)Oc2ccc(C)cc2)cc1` (tested in a mixture with another compound), “inactive”.
Same read-out and setting: the same measure for `CNC1(c2ccccc2Cl)CCCCC1=O` (configuration not stated): “inactive”.
Consider `CCOP(=O)(OCC)SCSCC`, for which the compound was called inactive.
The same measure, in the same setting: under `CC1(C)C(C=C(Cl)Cl)[C@H]1C(=O)O[C@H](C#N)c1cccc(Oc2ccccc2)c1` (some centres not stated) stands “inactive”.
As to `CNC(=N[N+](=O)[O-])NCC1CCOC1` (configuration not stated), the compound was called inactive.
Same read-out and setting: under `C[n+]1ccc(-c2cc[n+](C)cc2)cc1` stands “inactive”.
For the compound `O=[As]O`, the AC50 is 2960 nM (active).
Take `CC1(C)C(C=C(Cl)c2ccc(Cl)cc2)C1C(=O)OC(C#N)c1ccc(F)c(Oc2ccccc2)c1` (configuration not stated): the call was inactive.
Same read-out and setting: under `CCOP(=O)(OCC)SCSC(C)(C)C` stands “inactive”.
Same read-out and setting: under `CC(C)CC(C)c1sccc1NC(=O)c1cn(C)nc1C(F)(F)F` (configuration not stated) stands “inactive”.
